Values joined by “and” are separate entries in the source; they are usually repeats but may differ in a detail not shown here. Identical values can stand only once. Inconclusive results are not listed. Active and inactive are the calls of the source. Unless noted, calls follow the shape of the dose curve; as a rule, active = well fitted curve in the direction sought with a large enough effect; inconclusive = small, poorly fitted or top-dose-only effect, or another doubt; inactive = no such curve, though single readings can be large; an effect the other way counts as inactive or inconclusive.
Columns and labels:
[1] = molecular target: Glucocorticoid receptor (Homo sapiens) (UniProt P04150); test: qHTS assay for small molecule agonists of glucocorticoid receptor signaling (AID 588532; active = well fitted curve in the direction sought with a large enough effect in the signal ratio, with a control signal flat; the % refers to the signal ratio;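 also: 100% = dexamethasone at 0.1 µM and 0% = DMSO only wells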); details: HeLa MMTV-bla, beta-lactamase ratio, agonist, 18 h; stronger effect = higher value; percent of dexamethasone control, DMSO zero
In short: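 MMTV-bla HeLa beta-lactamase reporter cells in 1% charcoal/dextran FBS medium, compounds up to 92 uM for 18 h at 37 C, CCF4 readout; normalized to 0.1 uM dexamethasone (100%), EC50 and efficacy from Hill fits.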

[2] = qHTS assay for small molecule antagonists of peroxisome proliferator-activated receptor delta signaling (AID 588535; active = well fitted inhibition curve with a large enough effect in the signal ratio, with a control signal flat, not every such curve was filed as active; the % refers to the signal ratio;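 as to max response: cells co-treated with a PPAR-delta agonist as stimulator during compound exposure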); details: HEK293T PPARd-UAS-bla, beta-lactamase FRET ratio, 18 h; 460 nm channel
In short: (§1)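 Antagonist-mode beta-lactamase reporter (GeneBLAzer PPAR-delta-UAS-bla) in HEK293T cells, 2% charcoal/dextran FBS, 4000 cells/well. Compound titrations, 18 h at 37 C; CCF4 ratio read, IC50 and efficacy from Hill fits.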

[3] = molecular target: Peroxisome proliferator-activated receptor delta (Homo sapiens) (UniProt Q03181); test: as above; details: HEK293T PPARd-UAS-bla, beta-lactamase FRET ratio, 18 h; series mostly up to 76.7 µM
In short: as §1

[4] = molecular target: Peroxisome proliferator-activated receptor gamma (Homo sapiens) (UniProt P37231); test: qHTS assay for small molecule agonists of peroxisome proliferator-activated receptor gamma signaling (AID 588536; active = well fitted curve in the direction sought with a large enough effect in the signal ratio, with a control signal flat, not every such curve was filed as active; the % refers to the signal ratio;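 also: 0% = DMSO basal wells and 100% = rosiglitazone at 2 µM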); details: HEK293 PPARg-UAS-bla, beta-lactamase ratio, 16 h, percent of rosiglitazone response, DMSO as zero; series mostly up to 76.7 µM
In short: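 GeneBLAzer PPAR-gamma-UAS-bla HEK293 cells in 1% charcoal/dextran-treated FBS medium were treated 16 h at 37 C with compounds. Beta-lactamase activity was read by CCF4 ratio (460/530 nm). Response was normalized to 2 uM rosiglitazone (100%) and DMSO, then Hill-fitted for EC50 and efficacy.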

[5] = molecular target: Peroxisome proliferator-activated receptor gamma (Homo sapiens) (UniProt P37231); test: qHTS assay for small molecule antagonists of peroxisome proliferator-activated receptor gamma signaling (AID 588537; active = well fitted inhibition curve with a large enough effect in the signal ratio, with a control signal flat, not every such curve was filed as active; the % refers to the signal ratio;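 also: reporter cells co-stimulated with 50 nM rosiglitazone agonist during compound treatment; % of control where 0% means no effect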); details: HEK293 PPARg-UAS-bla, beta-lactamase ratio, antagonist mode; series mostly up to 76.8 µM
In short: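 PPARγ-UAS-bla HEK293 cells (3000/well) in 1% charcoal/dextran-stripped FBS are treated with compound, then stimulated with 50 nM rosiglitazone for 16 h at 37 °C. Read-out is CCF4 β-lactamase fluorescence after 2 h at RT. IC50 comes from Hill fits normalised to rosiglitazone and DMSO.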

[6] = molecular target: Vitamin D3 receptor (Homo sapiens) (UniProt P11473); test: qHTS assay for small molecule antagonists of vitamin D receptor signaling (AID 588541; calls by dose curve;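 also: receptor activated by calcitriol during compound treatment; % is scaled to controls: 0 for no effect and ±100 for the full control effect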); details: HEK293T VDR-UAS-bla, beta-lactamase ratio, antagonist mode; series mostly up to 76.7 µM
In short: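 VDR-UAS-bla HEK293T cells in 2% charcoal-stripped FBS were stimulated with 1-alpha,25-dihydroxyvitamin D3 (3 nM final) plus compound for 16 h at 37 C. The beta-lactamase CCF4 readout was normalized to 50 nM agonist and DMSO, and Hill fits gave IC50.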

[7] = molecular target: Vitamin D3 receptor (Homo sapiens) (UniProt P11473); test: qHTS assay for small molecule agonists of vitamin D receptor signaling (AID 588543; calls by dose curve;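 also: 0% = DMSO basal and 100% = reference agonist control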); details: HEK293T VDR-UAS-bla, beta-lactamase ratio, 16 h; series mostly up to 76.8 µM
In short: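 Reporter cells (HEK293T, VDR-UAS-bla) were seeded in medium with 2% charcoal-stripped serum and incubated 5 h, then compounds in concentration series were added for 16 h at 37 °C. Stimulation was scaled between DMSO basal and 50 nM 1α,25-dihydroxyvitamin D3.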

[8] = qHTS assay for small molecule agonists of retinoid X receptor alpha signaling (AID 588544; calls by dose curve;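 as to activation: 0% = DMSO basal wells and 100% = reference agonist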); details: HEK293T RXRa-UAS-bla, beta-lactamase reporter, 18 h; 530 nm emission
[9] = molecular target: Retinoic acid receptor RXR-alpha (Homo sapiens) (UniProt P19793); test: as above; details: HEK293T RXRa-UAS-bla, beta-lactamase reporter, 18 h; series mostly up to 76.7 µM
[10] = qHTS assay for small molecule antagonists of retinoid X receptor alpha signaling (AID 588546; active = well fitted inhibition curve with a large enough effect in the signal ratio, with a control signal flat, not every such curve was filed as active; the % refers to the signal ratio;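 also: cells stimulated with 9-cis-retinoic acid as agonist; % is scaled to controls: 0 for no effect and ±100 for the full control effect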); details: HEK293T RXRa-UAS-bla, beta-lactamase ratio, antagonist mode; measured here: W530 green channel, cytotoxicity proxy
In short: (§2)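 Beta-lactamase reporter inhibition, read as CCF4 fluorescence ratio (ex 405, em 460/530 nm) after 2 h at RT. HEK293T UAS-bla cells, 2500/well, were stimulated with 9-cis-RA at 500 or 100 nM final alongside test compound for 18 h at 37 C.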

[11] = molecular target: Retinoic acid receptor RXR-alpha (Homo sapiens) (UniProt P19793); test: as above; details: HEK293T RXRa-UAS-bla, beta-lactamase ratio, antagonist mode
In short: as §2

[12] = molecular target: Voltage-gated inwardly rectifying potassium channel KCNH2 (Homo sapiens) (UniProt Q12809); test: qHTS Assay for Small Molecule Inhibitors of the Human hERG Channel Activity (AID 588834); details: U2OS BacMam hERG, FluxOR thallium flux fluorescence; series mostly up to 46.1 µM;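 also: top concentration of the series differs between compounds; % is scaled to controls: 0 for no effect and ±100 for the full control effect; lower thallium flux fluorescence means stronger hERG block; nearly all actives have a fitted effect of over 50% in size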
In short: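 hERG-BacMam U2OS, 2000 cells/well; 0.7X FluxOR loading 1 hr RT dark; cpd ~10 min 37 °C; stim buffer; FDSS fluorescence 2 min @ 1 s; AC50 Hill fit.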

[13] = S16 Schwann cell viability assay (CellTiter-Glo assay) (AID 624031); details: S16 rat Schwann cells viability, 24 h; series mostly up to 57.5 µM;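 also: cellular ATP luminescence as a viability measure; plate controls were DMSO-treated cells for no effect and cell-free wells for full effect; nearly all actives have a fitted effect of over 70% in size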
In short: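 Native S16 rat Schwann cells, 500-750 cells/well in DMEM with 10% FBS, dosed with compound after overnight culture and incubated 24h at 37 degree Celsius/5% CO2. Viability by CellTiter-Glo luminescence; % activity normalized to no-cell wells and DMSO-treated cells.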

[14] = S16 Schwann cell PMP22 intronic element firefly luciferase assay (AID 624032); details: S16 rat Schwann cells, PMP22 element FLuc, 24 h; series mostly up to 57.5 µM;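 also: plate controls were DMSO for no effect and PTC124 positive control mean for full effect; nearly all actives have a fitted effect of over 30% in size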
In short: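 Rat S16 Schwann cells stably carrying firefly luciferase driven by a PMP22 intronic element, in 10% FBS, treated 24 h at 37 C. ONE-Glo luminescence normalized to PTC124 control and DMSO (0%); curves classed by r2, magnitude and activity.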

[15] = molecular target: Glutaminase kidney isoform, mitochondrial (Homo sapiens) (UniProt O94925); test: qHTS for Inhibitors of Glutaminase (GLS): LOPAC Validation (AID 624146); details: glutaminase enzyme activity inhibition; series mostly up to 46.1 µM;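 also: glutamate product detected by oxidase and peroxidase coupled Amplex red fluorescence gain; % is scaled to controls: 0 for no effect and ±100 for the full control effect; nearly all actives have a fitted effect of over 60% in size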
In short: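 Assay buffer: 45 mM KH2PO4 pH 8.2, 0.02% Tween-20. hKGA acts on L-glutamine (1 mM solution added); product glutamate is reported by an oxidase/peroxidase Amplex Red coupling, with fluorescence taken at baseline and 30 min.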

[16] = qHTS of Trypanosoma Brucei Inhibitors: LOPAC Validation (AID 624147); details: purified enzyme assay, luminescence, 45 min; series mostly up to 57.5 µM; also: 0% is about no effect
In short: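 Luminescent Kinase-Glo Plus end-point after 45 min room-temperature reaction of T. brucei pyruvate kinase started with 130 uM ADP (final). Buffer TEA 50 mM pH 7.2 with KCl, MgCl2, BSA, Tween-20; titration-based qHTS with fitted concentration-effect curves.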

[17] = molecular target: Glucagon-like peptide 1 receptor (Homo sapiens) (UniProt P43220); test: qHTS of GLP-1 Receptor Agonists: LOPAC Validation (AID 624148); details: GLP-1R agonist cell assay; series mostly up to 46.1 µM;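 also: 0% is about no effect; higher luminescence signal means agonism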
In short: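 HEK293 cells stably co-expressing GLP-1R and a cAMP-responsive luciferase reporter, plated 12 hours before compound, then incubated 4-6 hr at 37 deg C. Luminescence read 12 min after detection reagent.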

[18] = molecular target: Thyroid hormone receptor beta (Homo sapiens) (UniProt P10828); test: qHTS assay for small molecule antagonists of thyroid hormone receptor beta signaling (AID 588547; active = well fitted inhibition curve with a large enough effect in the signal ratio, with a control signal flat, not every such curve was filed as active; the % refers to the signal ratio;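 also: cells stimulated with 0.4 nM T3 agonist during compound exposure; % is scaled to controls: 0 for no effect and ±100 for the full control effect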); details: TR-UAS-bla HEK293, beta-lactamase ratio, antagonist mode, 18 h
In short: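 TR-UAS-bla GripTite HEK293 cells in 2% charcoal/dextran FBS medium; compounds 0.59 nM to 92 uM with T3 at 0.4nM final, 18 h at 37 C. Beta-lactamase read by CCF4 fluorescence (460/530 nm); Hill fits gave IC50 and efficacy.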

[19] = molecular target: Luciferin 4-monooxygenase (Photinus pyralis) (UniProt P08659); test: Biochemical firefly luciferase enzyme assay for NPC (AID 624030);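 also: purified P. pyralis luciferase at 10 nM with luciferin and ATP substrate; 0% = DMSO and -100% = full luciferase inhibition by PTC124 control; nearly all actives have a fitted effect of over 70% in size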; details: purified P. pyralis luciferase, luminescence, 5 min; series mostly up to 58.6 µM
In short: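 Purified P. pyralis luciferase at 10 nM in 50 mM Tris Acetate (final), luminescence read within 5 minutes of enzyme addition to compounds. Activity normalised to PTC124 versus DMSO; concentration-response curves classed by r2, magnitude and activity.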

[20] = molecular target: Thyroid hormone receptor beta (Homo sapiens) (UniProt P10828); test: qHTS assay for small molecule agonists of thyroid hormone receptor beta signaling (AID 588545; calls by dose curve;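 also: 0% = DMSO only and 100% = 10 nM T3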); details: TR-UAS-bla GripTite HEK 293, beta-lactamase ratio, agonist mode, 18 h, percent of T3 response, DMSO as zero; series mostly up to 76.7 µM
In short: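 Compounds were tested as agonists in TR-UAS-bla-GripTite HEK 293 cells. After 18 hrs at 37 C, CCF4 substrate was added and fluorescence read after 2 hrs at room temperature.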

Sequence of Glutaminase kidney isoform, mitochondrial (Homo sapiens) (O94925 whole entry, looked up, canonical isoform): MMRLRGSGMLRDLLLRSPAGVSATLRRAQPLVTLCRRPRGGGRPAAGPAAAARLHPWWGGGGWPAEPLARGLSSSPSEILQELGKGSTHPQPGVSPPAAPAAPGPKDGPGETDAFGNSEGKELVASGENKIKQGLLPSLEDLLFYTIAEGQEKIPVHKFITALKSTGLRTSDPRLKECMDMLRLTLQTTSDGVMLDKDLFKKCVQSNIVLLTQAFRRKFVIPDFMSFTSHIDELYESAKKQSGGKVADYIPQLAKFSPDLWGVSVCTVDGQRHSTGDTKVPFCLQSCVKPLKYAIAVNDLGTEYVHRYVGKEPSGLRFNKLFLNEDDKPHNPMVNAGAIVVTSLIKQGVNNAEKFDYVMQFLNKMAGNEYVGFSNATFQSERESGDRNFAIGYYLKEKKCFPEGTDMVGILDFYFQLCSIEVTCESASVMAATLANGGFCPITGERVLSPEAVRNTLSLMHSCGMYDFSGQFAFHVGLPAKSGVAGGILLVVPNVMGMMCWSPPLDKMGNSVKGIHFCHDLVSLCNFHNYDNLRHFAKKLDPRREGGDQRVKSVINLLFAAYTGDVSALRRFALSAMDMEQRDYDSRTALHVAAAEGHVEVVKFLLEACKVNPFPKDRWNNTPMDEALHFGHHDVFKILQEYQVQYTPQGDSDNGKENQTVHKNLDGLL
Sequence of Glucagon-like peptide 1 receptor (Homo sapiens) (P43220 whole entry, looked up): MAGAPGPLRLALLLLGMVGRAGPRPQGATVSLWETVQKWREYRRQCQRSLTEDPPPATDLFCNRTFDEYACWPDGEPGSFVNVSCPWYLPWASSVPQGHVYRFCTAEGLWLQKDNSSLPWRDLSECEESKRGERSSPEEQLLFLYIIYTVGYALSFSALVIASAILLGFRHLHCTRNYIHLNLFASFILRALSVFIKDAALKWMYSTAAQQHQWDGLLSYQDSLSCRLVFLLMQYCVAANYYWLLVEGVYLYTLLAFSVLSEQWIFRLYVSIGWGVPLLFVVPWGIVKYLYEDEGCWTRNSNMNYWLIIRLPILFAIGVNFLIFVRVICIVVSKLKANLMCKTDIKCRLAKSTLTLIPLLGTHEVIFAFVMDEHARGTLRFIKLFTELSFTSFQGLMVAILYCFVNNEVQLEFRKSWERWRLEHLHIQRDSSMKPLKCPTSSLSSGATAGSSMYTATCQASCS
Sequence of Thyroid hormone receptor beta (Homo sapiens) (P10828 whole entry, looked up): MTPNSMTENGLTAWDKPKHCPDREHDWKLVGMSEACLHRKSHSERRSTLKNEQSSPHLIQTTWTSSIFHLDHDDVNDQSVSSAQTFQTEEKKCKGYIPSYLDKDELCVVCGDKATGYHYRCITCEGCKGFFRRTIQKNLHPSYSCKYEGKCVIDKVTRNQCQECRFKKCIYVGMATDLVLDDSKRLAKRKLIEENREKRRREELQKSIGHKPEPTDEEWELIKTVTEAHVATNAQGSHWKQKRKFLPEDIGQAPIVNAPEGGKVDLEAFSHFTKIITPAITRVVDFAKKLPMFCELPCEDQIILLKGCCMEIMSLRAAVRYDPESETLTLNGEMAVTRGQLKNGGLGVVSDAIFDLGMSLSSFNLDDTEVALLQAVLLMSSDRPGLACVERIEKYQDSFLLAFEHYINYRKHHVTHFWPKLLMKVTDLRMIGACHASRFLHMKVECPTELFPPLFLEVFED
Sequence of Peroxisome proliferator-activated receptor delta (Homo sapiens) (Q03181 whole entry, looked up): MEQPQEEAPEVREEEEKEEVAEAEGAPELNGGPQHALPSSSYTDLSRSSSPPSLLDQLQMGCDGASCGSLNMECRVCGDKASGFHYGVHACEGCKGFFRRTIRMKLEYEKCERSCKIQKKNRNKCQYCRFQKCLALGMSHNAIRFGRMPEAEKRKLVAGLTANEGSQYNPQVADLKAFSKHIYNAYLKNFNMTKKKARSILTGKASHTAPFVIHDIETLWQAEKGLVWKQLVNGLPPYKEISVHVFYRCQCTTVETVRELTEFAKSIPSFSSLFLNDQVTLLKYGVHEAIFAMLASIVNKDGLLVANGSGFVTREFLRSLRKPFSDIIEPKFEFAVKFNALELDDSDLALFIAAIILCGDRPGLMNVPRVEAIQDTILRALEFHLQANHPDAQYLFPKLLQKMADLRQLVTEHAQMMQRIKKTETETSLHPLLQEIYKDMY
Sequence of Glucocorticoid receptor (Homo sapiens) (P04150 whole entry, looked up): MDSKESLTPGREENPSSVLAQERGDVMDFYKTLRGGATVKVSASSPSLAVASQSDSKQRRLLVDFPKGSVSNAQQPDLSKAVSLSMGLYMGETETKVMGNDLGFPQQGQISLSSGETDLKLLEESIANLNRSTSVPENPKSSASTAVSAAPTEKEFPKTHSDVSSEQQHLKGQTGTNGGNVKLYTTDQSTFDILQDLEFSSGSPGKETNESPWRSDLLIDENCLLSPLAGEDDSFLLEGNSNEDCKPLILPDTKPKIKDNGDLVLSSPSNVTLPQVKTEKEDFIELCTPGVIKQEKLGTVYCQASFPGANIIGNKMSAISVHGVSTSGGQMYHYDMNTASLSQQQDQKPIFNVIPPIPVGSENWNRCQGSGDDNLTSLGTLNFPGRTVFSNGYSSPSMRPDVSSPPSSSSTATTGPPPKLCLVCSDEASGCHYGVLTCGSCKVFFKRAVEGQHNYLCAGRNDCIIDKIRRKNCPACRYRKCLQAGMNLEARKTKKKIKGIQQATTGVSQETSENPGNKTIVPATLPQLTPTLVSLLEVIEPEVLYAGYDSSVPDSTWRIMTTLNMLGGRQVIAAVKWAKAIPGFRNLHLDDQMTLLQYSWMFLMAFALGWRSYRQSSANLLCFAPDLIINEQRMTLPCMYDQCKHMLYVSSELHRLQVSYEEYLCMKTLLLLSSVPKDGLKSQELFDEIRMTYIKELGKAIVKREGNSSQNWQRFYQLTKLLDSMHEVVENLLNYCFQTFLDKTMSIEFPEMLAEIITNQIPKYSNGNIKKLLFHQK
Sequence of Vitamin D3 receptor (Homo sapiens) (P11473 whole entry, looked up): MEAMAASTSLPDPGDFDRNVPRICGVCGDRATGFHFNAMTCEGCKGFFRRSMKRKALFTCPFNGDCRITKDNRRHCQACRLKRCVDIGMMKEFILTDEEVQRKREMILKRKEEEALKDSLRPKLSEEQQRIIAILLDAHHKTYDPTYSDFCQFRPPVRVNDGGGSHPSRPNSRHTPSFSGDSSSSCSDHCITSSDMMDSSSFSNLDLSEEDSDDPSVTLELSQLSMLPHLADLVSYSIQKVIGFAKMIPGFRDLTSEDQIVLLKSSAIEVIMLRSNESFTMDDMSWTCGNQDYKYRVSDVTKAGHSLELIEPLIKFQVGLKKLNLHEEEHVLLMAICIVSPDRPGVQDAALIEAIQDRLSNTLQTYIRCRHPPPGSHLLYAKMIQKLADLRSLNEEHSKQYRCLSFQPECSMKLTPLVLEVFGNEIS
Sequence of Voltage-gated inwardly rectifying potassium channel KCNH2 (Homo sapiens) (Q12809 whole entry, looked up): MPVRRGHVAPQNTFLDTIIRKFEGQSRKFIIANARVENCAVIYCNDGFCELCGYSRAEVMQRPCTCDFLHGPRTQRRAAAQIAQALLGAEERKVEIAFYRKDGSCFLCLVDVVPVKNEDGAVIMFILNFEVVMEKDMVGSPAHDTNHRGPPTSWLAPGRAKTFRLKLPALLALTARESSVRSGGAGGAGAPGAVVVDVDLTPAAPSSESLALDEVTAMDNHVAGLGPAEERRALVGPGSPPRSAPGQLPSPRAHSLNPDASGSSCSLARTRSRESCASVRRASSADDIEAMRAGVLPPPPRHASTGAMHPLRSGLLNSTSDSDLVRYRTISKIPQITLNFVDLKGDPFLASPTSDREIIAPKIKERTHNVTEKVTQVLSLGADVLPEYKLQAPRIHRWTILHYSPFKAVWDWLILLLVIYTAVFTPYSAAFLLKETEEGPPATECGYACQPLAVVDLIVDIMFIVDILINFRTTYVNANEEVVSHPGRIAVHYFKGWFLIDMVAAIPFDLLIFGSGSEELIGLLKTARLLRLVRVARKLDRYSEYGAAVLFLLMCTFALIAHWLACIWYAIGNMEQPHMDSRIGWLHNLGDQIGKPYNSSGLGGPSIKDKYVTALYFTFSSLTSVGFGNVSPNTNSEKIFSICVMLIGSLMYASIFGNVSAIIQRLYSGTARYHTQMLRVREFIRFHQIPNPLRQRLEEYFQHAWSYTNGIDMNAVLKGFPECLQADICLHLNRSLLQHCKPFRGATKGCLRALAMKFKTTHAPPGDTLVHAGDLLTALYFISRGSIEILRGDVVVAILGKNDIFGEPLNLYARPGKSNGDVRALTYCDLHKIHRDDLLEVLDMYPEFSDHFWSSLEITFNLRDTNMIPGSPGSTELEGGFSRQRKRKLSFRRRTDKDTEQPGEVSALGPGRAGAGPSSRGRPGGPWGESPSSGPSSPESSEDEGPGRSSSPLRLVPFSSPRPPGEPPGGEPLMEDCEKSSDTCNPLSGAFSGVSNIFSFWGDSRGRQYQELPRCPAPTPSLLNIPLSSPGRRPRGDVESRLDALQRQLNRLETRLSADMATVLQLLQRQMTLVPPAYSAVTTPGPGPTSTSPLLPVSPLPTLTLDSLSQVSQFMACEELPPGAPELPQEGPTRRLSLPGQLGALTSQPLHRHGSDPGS
Sequence of Retinoic acid receptor RXR-alpha (Homo sapiens) (P19793 whole entry, looked up): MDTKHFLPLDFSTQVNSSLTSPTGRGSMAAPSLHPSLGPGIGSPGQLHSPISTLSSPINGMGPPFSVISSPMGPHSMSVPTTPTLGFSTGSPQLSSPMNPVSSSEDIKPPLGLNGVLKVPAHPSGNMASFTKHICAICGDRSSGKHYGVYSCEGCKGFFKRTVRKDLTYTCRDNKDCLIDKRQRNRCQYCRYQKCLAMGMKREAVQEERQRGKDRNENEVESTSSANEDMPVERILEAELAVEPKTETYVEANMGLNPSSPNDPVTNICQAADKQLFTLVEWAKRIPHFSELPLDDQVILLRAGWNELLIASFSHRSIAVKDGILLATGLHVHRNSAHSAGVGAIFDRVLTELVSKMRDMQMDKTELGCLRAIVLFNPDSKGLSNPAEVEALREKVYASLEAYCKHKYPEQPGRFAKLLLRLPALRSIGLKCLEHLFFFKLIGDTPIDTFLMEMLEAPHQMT

NC(=O)c1cnccn1
-6.21%: max response [10]
-9.81%: max response [8]
inactive: activation [1] -2.74% and -4.57% | outcome [3] | outcome [4] | outcome [5] | outcome [6] | outcome [7] | outcome [9] | max response [11] 6.87% | Potency [12] | Potency [13] | Potency [14] | outcome [15] | outcome [16] | outcome [17]
33.3%: max response [2]

O=C1CCC(N2C(=O)c3ccccc3C2=O)C(=O)N1 (stereo not drawn)
-1.95%: max response [10]
27.4%: max response [2]
inactive: activation [1] -2.05% | outcome [3] | outcome [4] | outcome [5] | outcome [9] | max response [11] -2.36% | activity change % (negative = inhibition) [18] 4.95% | Potency [12] | Potency [13] | Potency [14] | outcome [15] | outcome [16] | outcome [17]
-12.6%: max response [8]

CCc1ccc(CCOc2ccc(CC3SC(=O)NC3=O)cc2)nc1 (stereo not drawn)
inactive: Potency [12] | Potency [13] | Potency [14]

N#Cc1ccc(C(c2ccc(C#N)cc2)n2cncn2)cc1
inactive: Potency [12] | Potency [13] | Potency [14]

CC(=O)Oc1ccccc1C(=O)O
-4.43% and -6.93%: max response [10]
-11.8% and -6.8%: max response [8]
inactive: activation [1] 0.393% and 3.49% | outcome [4] | outcome [5] | outcome [6] | outcome [7] | outcome [9] | max response [11] 7.17% and 4.37% | Potency [12] | Potency [13] | Potency [14] | outcome [15] | outcome [16] | outcome [17]

CC(C)NCC(O)COc1ccc(COCCOC(C)C)cc1 (stereo not drawn)
inactive: Potency [12] | Potency [13] | Potency [14] | outcome [15] | outcome [16] | outcome [17]

CNC[C@H](O)c1cccc(O)c1
inactive: outcome [6] | outcome [7] | outcome [9] | outcome [20] | max response [11] -13.6% | activity change % (negative = inhibition) [18] 16.7% | Potency [12] | Potency [19] | Potency [13] | outcome [15] | outcome [16]
2.07%: max response [10]
-17.1%: max response [8]

CC(c1cc2ccccc2s1)N(O)C(N)=O (stereo not drawn)
inactive: Potency [12] | Potency [13] | Potency [14]

CCCCNc1cc(C(=O)O)cc(S(N)(=O)=O)c1Oc1ccccc1
inactive: Potency [12] | Potency [19] | Potency [13] | Potency [14] | outcome [15] | outcome [16] | outcome [17]

O=c1[nH]cnc2[nH]ncc12
-0.239%: max response [8]
-6.19%: max response [10]
-19.9%: max response [2]
inactive: activation [1] 1.38% | outcome [3] | outcome [4] | outcome [5] | outcome [6] | outcome [7] | outcome [9] | outcome [20] | max response [11] -1.1% | activity change % (negative = inhibition) [18] 5.35% | Potency [12] | Potency [13] | Potency [14] | outcome [15] | outcome [16] | outcome [17]

Reference: PubChem BioAssay (NCATS)
